TSHR antag: Antagonists of the Thyroid Stimulating Hormone Receptor: HTS campaign. TSHR-expressing cells, TSH-stimulated cAMP HTRF, 2 h; active compounds read low. activity change, negative = inhibition, % at 11.5 µM. actives 0.2% (n = 330,000). AID 504810, 2011;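 active means activity change below a set negative limit, meaning inhibition stronger than a set level, cut at about -70% in these data; inconclusive means activity change between two set negative limits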; further: on the % scale 0 is the no-effect control and ±100 the full control effect
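Inhibition of cAMP made by TSHR-expressing cells under TSH stimulation (4nM final, EC80; 2 h, 37 deg C) is quantified with a one-step lysis HTRF kit, anti-cAMP cryptate versus cAMP-d2.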
Integrin act MD: qHTS for Activators of Integrin-Mediated Alleviation for Muscular Dystrophy; alpha7betagal myoblasts, beta-gal FDG fluorescence, 48 h; Potency, µM (top dose mostly 38.3 µM), for inactives: top-dose activation, hits mostly activators; actives 0.064% (n = 350,000);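 further: potency means the concentration at half of the fitted maximal effect; 100% = response of the positive control SU9516; nearly all actives have a fitted effect of over 60% in size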
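alpha7betagal+/- myoblasts (passage 13, 250/well) treated 48 h at 37C with compounds at 1:260 dilution of DMSO stock. Lysed, then beta-galactosidase activity read as FDG fluorescence (ex 480/em 540) after 30 min, with pre-read for autofluorescence.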
CBFb RUNX1 block: qHTS Assay for Compounds Blocking the Interaction Between CBF-beta and RUNX1 for the Treatment of Acute Myeloid Leukemia | AlphaScreen CBFb-His/RUNX1-biotin binding, biochemical | Potency, µM (titrated, usually from 59.8 µM), without a hit: at the highest dose activity, negative = inhibition, actives largely listed as inhibitors | 230,000 tested, under 10 active | AID 1477, 2009; further: % of control where 0% means no effect
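Interaction loss through any mechanism counts as activity. Pre-formed complex of His-CBF-beta and biotin-RUNX1 (30 nM apiece) is incubated with compound 15 min, then with 50 ng nickel and 50 ng streptavidin beads for 90 min before AlphaScreen detection.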
PTAP TSG101 blk: qHTS Assay for Iinhibitors of HIV-1 Budding by Blocking the Interaction of PTAP/TSG101; Fluorescence polarization, FITC-PTAP peptide / Tsg101 binding; Potency, µM (top dose mostly 115 µM), for the others: top-dose activity change, negative = inhibition, actives largely listed as inhibitors; 340,000 tested, under 10 active; AID 493005, 2010; active means well fitted inhibition curve with a large enough effect in the main read-out, with a control signal flat, not every such curve was filed as active; inconclusive means small, poorly fitted or top-dose-only effect, or effect the other way, or a change in a side signal; inactive means no such curve, though single readings can be large or run the other way; further: potency means the concentration at half of the fitted maximal effect; % of control where 0% means no effect
Target sequence (Q99816 whole entry, looked up): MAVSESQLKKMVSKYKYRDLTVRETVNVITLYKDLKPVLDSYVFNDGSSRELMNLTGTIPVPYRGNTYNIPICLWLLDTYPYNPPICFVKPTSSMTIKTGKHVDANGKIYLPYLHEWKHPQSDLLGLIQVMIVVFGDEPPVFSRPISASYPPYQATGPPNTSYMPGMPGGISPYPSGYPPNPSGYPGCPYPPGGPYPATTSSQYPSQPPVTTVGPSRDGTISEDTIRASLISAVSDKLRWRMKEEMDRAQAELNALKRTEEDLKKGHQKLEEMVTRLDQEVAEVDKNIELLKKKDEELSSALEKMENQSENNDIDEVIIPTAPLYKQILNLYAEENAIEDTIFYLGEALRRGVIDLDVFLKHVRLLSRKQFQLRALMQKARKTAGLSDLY
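FP read-out: FITC-PTAP peptide, 50 nM final, binding Tsg101 binding domain, 10 uM final; 20 min, r.t.; 10 mM HEPES pH 7.5, 0.15 M NaCl, 0.01% Tween 20, 3 mM EDTA, 0.1 mM TCEP.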
MBNL1-CUG inh: qHTS Assay for Inhibitors of MBNL1-poly(CUG) RNA binding; Potency, µM (series often up to 57.5 µM), without a hit: at the top dose activity change, negative = inhibition, usual class: inhibitors; TR-FRET MBNL1-His/biotin-(CUG)12 binding, 665/545 ratio; actives 0.036% (n = 280,000); AID 2675, 2010; active means well fitted inhibition curve with a large enough effect in the signal ratio, with a control signal flat, not every such curve was filed as active; inconclusive means small, poorly fitted or top-dose-only effect, or effect the other way, or a change in a side signal; inactive means no such curve, though single readings can be large or run the other way; the % refers to the signal ratio; further: potency means the concentration at half of the fitted maximal effect; on the % scale 0 is the no-effect control and ±100 the full control effect
Target sequence (Q9NR56 whole entry, looked up): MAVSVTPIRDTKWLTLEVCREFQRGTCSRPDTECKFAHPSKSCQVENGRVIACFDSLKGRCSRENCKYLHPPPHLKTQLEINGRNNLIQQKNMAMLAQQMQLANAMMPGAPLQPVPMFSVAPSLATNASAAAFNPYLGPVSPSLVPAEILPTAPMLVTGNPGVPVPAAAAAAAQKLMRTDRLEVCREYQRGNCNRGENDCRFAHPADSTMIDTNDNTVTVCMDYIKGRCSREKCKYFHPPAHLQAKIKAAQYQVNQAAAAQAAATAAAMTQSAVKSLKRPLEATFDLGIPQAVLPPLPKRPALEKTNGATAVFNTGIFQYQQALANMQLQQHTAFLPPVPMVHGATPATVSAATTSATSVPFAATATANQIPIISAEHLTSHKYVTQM
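Compound titration spanned 92 nM–58 uM against the MBNL1-His/biotin-(CUG)12 complex. After 60 min at room temperature with 5 nM streptavidin-XL665 and 0.055 ng/ul terbium anti-His, ratiometric 665/545 nm emission (Ex 340 nm) normalized to controls.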
TCR activator: Activators of T cell receptors: qHTS campaign. primary human leukocytes, anti-CD3, IL-2 HTRF, 48 h. Potency, µM (doses to about 9.22 µM), for the others: top-dose activation of IL-2 secretion, usual class: activators. 330,000 tested, under 10 active; further: % of control where 0% means no effect
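48 hr co-incubation of compounds, a-CD3 beads and primary human leukocytes; IL-2 quantified homogeneously by HTRF with anti-IL-2 K and d2 conjugates.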
Active calls of the source: *; ? = inconclusive; · = not tested or not shown; [ ] = remark or other dose. Hits are enriched below; roughly 0.26% of the tested compounds scored in any of these assays. Unless noted, the call rests on the fitted dose curve; in most records, active means well fitted curve in the direction sought with a large enough effect; inconclusive means small, poorly fitted or top-dose-only effect, or another doubt; inactive means no such curve, though single readings can be large; an effect the other way counts as inactive or inconclusive.

SMILES | TSHR antag | Integrin act MD | CBFb RUNX1 block | PTAP TSG101 blk | MBNL1-CUG inh | TCR activator
CN(C)S(=O)(=O)c1ccc(C(=O)Nc2nc3ccccc3[nH]2)cc1 | 2 | 8.9µM* | -1% | 2% | 1% | 3%
CCOC(=O)C1CCN(C(=O)CCS(=O)(=O)c2ccc3c(c2)CCN3C(=O)CC)CC1 | -2 | -8% | -1% | -2% | -2% | -2%
COc1c(C=O)c(O)cc2c1C(=O)c1ccccc1C2=O | · | · | -25% | · | · | ·
Nc1nccc(-c2ccc(-n3cnc4ccccc43)cc2)n1 | -1 | 11µM* | 12% | -3% | -14% | 1%
O=C1C(Cl)=C(Nc2ccc3cn[nH]c3c2)C(=O)c2ccccc21 | -90* | -60% | ? | -5% | ? | 5%
CCOC(=O)C1=C(CC)Nc2ccccc2N=C1NC(=O)c1ccc(C)c(S(=O)(=O)N2CCOCC2)c1 | -4 | -22% | · | 0% | · | -1%
CC(Cc1ccccc1)C(=O)NCC1CC1 (stereo unspecified) | · | · | 12% | · | · | ·
CCCn1c(-c2cccc(F)c2)nc2c1c(=O)[nH]c(=O)n2Cc1ccccc1 | 1 | -28% | · | -5% | -6% | 2%
CCOC(=O)c1c(-c2ccccc2)oc2ccc(OC)cc12 | -11 | 9% | ? | -2% | -1% | 0%
Fc1ccc(C(c2ccc(F)cc2)N2CCN(C/C=C\c3ccccc3)CC2)cc1 | · | · | -9%[21.7 µM] | · | · | ·
O=C1C(Cl)=C(NC(=O)c2ccccc2)C(=O)C(Cl)=C1NC(=O)c1ccccc1 | -85* | -13% | · | 2% | 5% | 2%
O=C1O/C(=C/Br)CCC1c1cccc2ccccc12 (stereo unspecified) | -7 | · | 17% | · | · | ·
CC/C=C/C#N | · | · | 17%[21.7 µM] | · | · | ·
CN(Cc1c(C(=O)N/N=C/c2cccc(F)c2)nnn1-c1nonc1N)c1ccccc1 | 2 | 5.6µM* | · | 0% | -6% | 11%
CC(=O)Nc1ccc(SCC(CC(C)C)N2CCN(C)CCC2=O)cc1 (stereo unspecified) | · | · | 10% | · | · | ·
O=c1oc(C2(O)CCCCC2)cc2ccc(Br)cc12 | -12 | 0% | · | · | · | -1%
Cc1cc(/C=N/Nc2ccc([N+](=O)[O-])cn2)c(C)n1-c1ccccc1 | 13 | -26% | -10% | -1% | ? | -5%
Cc1ccc(C)c(N2CCN(C(=O)CCS(=O)(=O)c3ccc4c(c3)CCN4C(=O)C3CC3)CC2)c1 | -82* | -24% | · | -2% | 1% | 2%
CC1CCCCC12NC(=O)N(CC(=O)OCc1ccccc1F)C2=O (stereo unspecified) | 13 | 21% | · | 0% | · | 2%[46.1 µM]
CCCCC[C@H](O)/C=C/C=C/C/C=C\CCCC(=O)O | · | · | -7% | · | · | ·
CCOC(=O)c1c(S(=O)(=O)NCC(=O)Nc2cccc(C)c2C)c(C)n(C)c1C | -112* | -3% | · | -5% | -8% | 6%
O=c1oc2c(-c3cccc(F)c3)cc(O)cc2s1 | 8 | 4µM* | 12% | -5% | 1% | -6%
CCOc1ccc2oc(C(=O)OCC(=O)N3C(C)CCCC3C)c(C)c2c1 (stereo unspecified) | -79* | -8% | · | -9% | · | -5%
Cc1c(C(=O)O)cccc1-n1c(C)cc(/C=N/Nc2ccc([N+](=O)[O-])cn2)c1C | -9 | 2.8µM* | ? | 1% | ? | -7%
O=C(Nc1nc(-c2ccccc2)cs1)C1CCCN(S(=O)(=O)c2ccccc2)C1 (stereo unspecified) | -75* | -43% | -21% | -4% | 6% | ·
SMILES | TSHR antag | Integrin act MD | CBFb RUNX1 block | PTAP TSG101 blk | MBNL1-CUG inh | TCR activator
CCOC(=O)/C(C(N)=NCCCO)=C(/O)c1ccccc1 | -8 | -17% | 2% | -3% | -20% | ·
CC(C)ON([C@@H](C(=O)NO)C(C)C)S(=O)(=O)c1ccc(-c2ccccc2)cc1 | -9 | · | · | · | · | ·
COc1ccc(Nc2ncnc3ccc(Br)cc23)cc1OC | -11 | 4µM* | · | -3% | 6% | 1%
COc1cc2ncc(-c3ccccc3)nc2cc1OC | · | · | 27% | · | · | ·
COC(=O)CCCC[C@H]1SC[C@H]2NC(=O)N[C@]21O | 3 | · | -26% | · | 0.32µM* | ·
CC(C)(C)OC(=O)NCCCCCc1cn([C@@H](CO)C(=O)NCCCCCCCCCCC(=O)N2CCN(C(=O)OC(C)(C)C)CC2)nn1 | -95* | -42% | · | -9% | · | -5%
CC(C)=CCC[C@](C)(O)C1CC[C@]2(C)[C@@H]1CC[C@@H]1[C@@]3(C)CCC(=O)C(C)(C)[C@@H]3CC[C@]12C (stereo partly specified) | · | · | -1% | · | · | ·
COc1ccc(S(=O)(=O)N2CCOC23CCN(C(=O)c2ccc(Cl)cc2Cl)CC3)cc1 | -115* | 26% | · | -5% | 1% | 0%
O=C1c2ccccc2CC[C@H]1CNCCc1ccc(O)cc1 | · | · | -4%[21.7 µM] | · | · | ·
O=C(Nc1nc2ccccc2[nH]1)c1ccc(F)cc1 | 0 | 9% | -1% | -9% | 9% | 1%
CN1C[C@H](C(=O)N[C@]2(C)O[C@]3(O)[C@H]4CCCN4C(=O)[C@H](Cc4ccccc4)N3C2=O)C[C@H]2c3cccc4[nH]cc(c34)C[C@@H]21 | · | · | -12%[21.7 µM] | · | · | ·
O=[N+]([O-])c1c(Nc2ccc(O)cc2)cc(Cl)c2nonc12 | -102* | -3% | · | -1% | ? | -1%
CCN1C(=O)[C@H]2[C@H]3[C@H](O)[C@H](O)C/C(=N/OCC(C)C)[C@@H]3CC[C@@H]2C1=O | · | · | 6%[13.1 µM] | · | · | ·
CC(=O)c1cccc(NS(=O)(=O)c2ccc(N/C=C/C(=O)c3ccc(F)cc3)cc2)c1 | -73* | 1% | -5% | -5% | 5% | 3%[46.1 µM]
C/C(CCc1ccc2c(c1)OCO2)=N\NC(=O)c1ccccc1 | 4 | 5% | 5% | -1% | 10% | 2%[46.1 µM]
COc1cc(/C=C2\SC(=S)NC2=O)ccc1OS(=O)(=O)c1ccccc1 | -74* | · | 5% | · | 14% | 2%[46.1 µM]
CCCS(=O)(=O)N1CCCC(C(=O)c2cccc(Cl)c2)C1 (stereo unspecified) | 9 | 6.3µM* | 6% | -2% | -15% | -5%
O=C(CCS(=O)(=O)c1ccccc1)Nc1nc(-c2ccccn2)cs1 | · | -65% | · | -10% | · | 5%

Compound activity (PubChem)
